# This is a sample that favours compounds with a hit; in the whole collection about 10% have one here.
# hNpr1 antagonist – blocks ANP-stimulated signaling of human Npr1 receptor; P16066; HEK293 hNpr1 GloSensor cGMP, ANP-stimulated luminescence; Potency, µM (series often up to 46.3 µM), for the others: at the highest dose activity change, negative = inhibition, most hits filed as inhibitors; 1.6% of 76,000 active; AID 1347048; calls by dose curve; further: on the % scale 0 is the no-effect control and ±100 the full control effect; nearly all actives have a fitted effect of over 60% in size
#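 Compound pre-incubated 30 min at room temperature on GloSensor-loaded HEK293 cells stably carrying hNpr1 and the pGS-40F cGMP biosensor. Stimulation uses hNppA at 0.1 nM final; luminescence is taken at baseline and 20 min post-agonist.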
# HEK cytotox – kills HEK 293 cells. HEK 293 viability, ATP luminescence (CellTiter-Glo), 48-72 h. 6.6% of 94,000 active. Potency, µM (titrated, usually from 115 µM), inactives show at the highest dose activity change, negative = cytotoxicity, hits mostly inhibitors; further: on the % scale 0 is the no-effect control and ±100 the full control effect; nearly all actives have a fitted effect of over 60% in size
#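 Luminescence from cellular ATP, measured with CellTiter-Glo, indicates HEK 293 viability. Cells plated at 250 cells/well are treated with compound for 48 or 72 hr at 37 degree Celsius before reagent addition.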
# 3T3 cytotox – kills NIH 3T3 cells; NIH 3T3 viability, CellTiter-Glo ATP luminescence, 48-72 h; Potency, µM (highest dose often 96.7 µM), for inactives: at the top dose activity change, negative = cytotoxicity, hits mostly inhibitors; 4.3% of 94,000 active; AID 1345082; further: on the % scale 0 is the no-effect control and ±100 the full control effect; nearly all actives have a fitted effect of over 55% in size
#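 Cells were seeded at 400 per well, treated with pin-transferred compound, and kept 48 or 72 hr at 37 °C before CellTiter-Glo addition and luminescence imaging of cellular ATP.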
# GPT2 inhibitor – inhibitors of human GPT2 alanine aminotransferase; Q8TD30; Recombinant GPT2, coupled pyruvate oxidase/HRP Amplex Red fluorescence; Potency, µM (titrated, usually from 57.7 µM), for inactives: top-dose activity change, negative = inhibition, usual class: inhibitors; 0.25% of 100,000 active; AID 1671188; further: on the % scale 0 is the no-effect control and ±100 the full control effect; nearly all actives have a fitted effect of over 60% in size
#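 GPT2 10ng/uL, a-KG 250uM, L-Ala 2mM, HEPES pH7.5 + 0.0001% Tween; 30 min RT. Then Amplex mix (PO/HRP/ThPP), 30 min RT dark, fluorescence. AOA 50uM used as positive control.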
# FLuc inh – Photinus pyralis luciferase inhibition; 2.5% of 76,000 active; purified P. pyralis luciferase, luminescence, biochemical; Potency, µM (series often up to 115 µM), hits mostly inhibitors; further: on the % scale 0 is the no-effect control and ±100 the full control effect; nearly all actives have a fitted effect of over 65% in size
#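 Biochemical qHTS: compound (6-point titration) added to 10uM D-luciferin plus 10uM ATP in Tris acetate pH 7.5 buffer with Mg, Tween-20 and BSA, then purified enzyme at 10nM; light output imaged.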
# NPR1 antag cnf – hNpr1 antagonism, confirmation assay | shares compounds with hNpr1 antagonist | HEK293 hNpr1 cGMP GloSensor luminescence, ANP-stimulated | Potency, µM (titrated, usually from 57.6 µM), without a hit: at the top dose activity change, negative = inhibition, most hits filed as inhibitors | 76% of 1,400 active; calls by dose curve; further: nearly all actives have a fitted effect of over 70% in size
# Npr2 selectivity – selectivity test of Npr1 antagonists against human Npr2 | shares compounds with hNpr1 antagonist | HEK293 hNpr2 GloSensor cGMP luminescence, CNP-stimulated | Potency, µM (doses to about 57.6 µM), inactives show top-dose activity change, negative = inhibition, hits mostly inhibitors | 67% of 1,400 active | AID 1347046; calls by dose curve; further: nearly all actives have a fitted effect of over 70% in size
# FLuc counter – counter-screen for Npr1 antagonists: firefly luciferase inhibitors | purified FLuc enzyme, luminescence, Km substrate | 0.7% of 1,400 active | shares compounds with hNpr1 antagonist | Potency, µM (highest dose often 57.6 µM), inactives show top-dose activity change, negative = inhibition, most hits filed as inhibitors; further: 0% is about no effect
# GloSensor ctrl – counter-screen for Npr1 antagonists: GloSensor control cell line. shares compounds with hNpr1 antagonist. HEK293 GloSensor cGMP, SNP-stimulated, luminescence. Potency, µM (highest dose often 57.6 µM), without a hit: at the top dose activity change, negative = inhibition, hits mostly inhibitors. 69% of 1,400 active; calls by dose curve; further: on the % scale 0 is the no-effect control and ±100 the full control effect; nearly all actives have a fitted effect of over 70% in size
# * hit, by the source's call; i = inactive; ? = inconclusive; · = no result given; [ ] = dose if it differs, or a comment. Unless noted, the call rests on the fitted dose curve; in most records, active means well fitted curve in the direction sought with a large enough effect; inconclusive means small, poorly fitted or top-dose-only effect, or another doubt; inactive means no such curve, though single readings can be large; an effect the other way counts as inactive or inconclusive. Potency means the concentration at half of the fitted maximal effect.
SMILES,hNpr1 antagonist,HEK cytotox,3T3 cytotox,GPT2 inhibitor,FLuc inh,NPR1 antag cnf,Npr2 selectivity,FLuc counter,GloSensor ctrl
Cc1ccc(C(=O)N2CCC(c3n[nH]c(=O)n3-c3ccc(C)cc3)CC2)cc1,-19.6%,8.7%,?,i,i,·,·,·,·
COCCN1CCNc2cc(Nc3cccc(N(C)C)c3)ncc2C1,-2.4%[70.6 µM],?,?,i,?,·,·,·,·
Cc1ccc(NC(=O)N2C[C@@H](F)C[C@H]2C(=O)N2CCc3ccccc3C2)cc1,-3.3%,0.0%,?,i,?,·,·,·,·
COCCn1ncc(N2CCCC(CC(=O)Nc3cccc(Cl)c3)C2)cc1=O (centres undefined),-2.9%,-6.5%,-17.5%,i,i,·,·,·,·
COc1ccc(C(=O)N2CCC(Cc3nc(-c4ccc(F)cc4)no3)CC2)c(OC)n1,2.82µM*,?,?,i,i,3.43µM*,4.85µM*,-2.0%,4.85µM*
COc1ccc(NC(=O)[C@@H]2C[C@@H](c3cccc(C(F)(F)F)c3)N(CC3CCOCC3)C2)cc1,2.1%,?,?,-7.5%,i,·,·,·,·
CNC(=O)c1cc(C)nc2onc(C3CCN(C(=O)c4ccc(C)cc4)C3)c12 (centres undefined),·,-11.7%,-24.5%,·,·,·,·,·,·
Cc1ccccc1-c1cnc2[nH]cc(CC(=O)NCc3ccco3)c2c1,31.6µM*,70.8µM*,?,-4.9%[88.5 µM],i,35.3µM*,31.4µM*,1.1%[86.2 µM],25µM*
COc1ccccc1CC(=O)N1CCC(Cc2nc(-c3ccc(F)cc3)no2)CC1,1.26µM*,?,?,1.4%,i,2.43µM*,2.43µM*,3.9%,1.93µM*
COc1ccc(CC(=O)N2CCC(Cc3nc(-c4ccccc4)no3)CC2)cc1,7.08µM*,14.1µM*,11.2µM*,i,i,9.68µM*,12.2µM*,-0.3%,10.9µM*
CCC(O)c1cc2n(n1)CCN(c1nc(-c3ccccc3)nc3c1CCC3)C2 (centres undefined),4.6%,?,?,1.4%,i,·,·,·,·
COc1cccc(C(=O)N2CCC3(CC2)OCC(C(=O)NCC(C)C)N3C(=O)c2ccc(F)cc2)c1 (centres undefined),1.0%,2.4%,-19.4%,-5.5%,i,·,·,·,·
O=C1N[C@H](CC(=O)N2CCC(Cc3ccccc3)CC2)C(=O)Nc2ccccc21,10µM*,?,-20.7%,i,i,19.3µM*,12.2µM*,-0.5%,-19.5%
CCNC(=O)NC1(Cc2cc(-c3ccc(OC)cc3)on2)COC1,-1.2%[70.6 µM],?,2.8%[174 µM],i,i,·,·,·,·
COc1ccc(C(=O)N2CCN(c3cc(-c4ccc(Cl)cc4)[nH]n3)CC2)cc1OC,6.31µM*,35.5µM*,?,i,i,15.3µM*,19.3µM*,-10.4%,13.7µM*
COCc1cc(C[C@H]2CNCC[C@H]2CC(=O)N(C)Cc2ccccc2)no1,-1.6%[70.6 µM],-5.7%[172 µM],-4.7%[174 µM],i,i,·,·,·,·
COc1ccc(-c2noc(CC3CCN(C(=O)Cc4ccccc4OC)CC3)n2)cc1,?,?,?,-14.4%,i,21.7µM*,19.3µM*,3.2%,21.7µM*
O=C(c1ccncc1)N1CCCC2(CNc3ncccc3[S+](=O)([O-])N2)C1 (centres undefined),·,3.2%,?,·,·,·,·,·,·
O=C([C@@H]1C[C@H](c2ccc(F)cc2)N(Cc2ccccc2Cl)C1)N1CCN(CCO)CC1,-15.5%,?,?,-24.0%,i,·,·,·,·
COc1ccc(C2Cn3nnc(C(=O)N4CCN(C(=O)CCc5ccccc5)CC4)c3CO2)cc1 (centres undefined),?,?,-26.9%,-4.8%,i,24.3µM*,?,1.7%,21.7µM*
O=C(CCCc1ccccc1)N1CCC(Cc2nc(-c3ccc(F)cc3)no2)CC1,7.94µM*,?,?,i,i,10.9µM*,12.2µM*,3.1%,10.9µM*
COC[C@@H]1CN(S(=O)(=O)c2ccc(C(C)C)cc2)C[C@H]1c1ccccn1,·,?,?,i,·,·,·,·,·
O=C1COc2ccc(-c3ccsc3)nc2CN1,-6.4%[70.6 µM],-23.4%[230 µM],?,-0.4%[88.5 µM],i,·,·,·,·
CC(=O)Nc1ccc(C(=O)N2CCC3(CC2)N=C(c2ccc(Cl)cc2)NO3)cc1,?,?,-19.4%,i,i,21.7µM*,?,-3.8%,21.7µM*
CC1(CCCCc2ccccc2)COc2ccc(C(=O)N3CC(O)C3)cc2N1 (centres undefined),35.5µM*,?,?,-8.3%[88.5 µM],i,39.6µM*,35.3µM*,0.9%[86.2 µM],31.4µM*
SMILES,hNpr1 antagonist,HEK cytotox,3T3 cytotox,GPT2 inhibitor,FLuc inh,NPR1 antag cnf,Npr2 selectivity,FLuc counter,GloSensor ctrl
O=C1N(Cc2ccc(F)cc2)C[C@H]2CN(Cc3ccc(C(F)(F)F)cc3)CCN12,10µM*,?,?,?,i,11.1µM*,15.7µM*,0.8%[86.2 µM],8.86µM*
COc1ccc(C(=O)N2CCCC3(C2)NC(=O)N(Cc2ccc(C)cc2)C3=O)cc1 (centres undefined),3.8%,-18.0%,-11.2%,i,i,·,·,·,·
COCc1noc(-c2ccc(N(C)CC3CC(=O)N(C(C)(C)C)C3)nc2)n1 (centres undefined),11.2µM*,?,?,-4.2%,i,24.3µM*,?,-1.2%,21.7µM*
CCCN1C(=O)Cc2ccccc2C1C(=O)NCc1cc(OC)ccc1OC (centres undefined),-26.0%,?,-26.1%,i,i,?,?,2.9%,-10.8%
O=C(NCCN1CCOCC1)c1noc(-c2ccccc2F)n1,-4.4%,2.8%,-0.6%,i,i,·,·,·,·
COCCN1C(=O)CO[C@H]2CN(CCCc3ccccc3)C[C@H]21,14.1µM*,?,?,-4.1%[88.5 µM],i,15.7µM*,19.8µM*,-2.1%[86.2 µM],12.5µM*
C[C@@H](NC(=O)C1CC1)c1c(-c2ccc(F)cc2)noc1C(=O)O,0.6%[70.6 µM],-11.9%[172 µM],-12.4%[138 µM],-10.4%[88.5 µM],i,·,·,·,·
COc1ccc(C2Cn3nnc(C(=O)N4CCN(C(=O)Cc5ccccc5C)CC4)c3CO2)cc1 (centres undefined),?,?,-12.8%,i,i,21.7µM*,21.7µM*,-1.7%,24.3µM*

# Compound activity (PubChem)
